Reference: the supplement of paper PMC3334620
In all, about 33,000 sequences were measured (“E-score (-0.5 to 0.5)”: median about -0.035, highest 2% from about 0.34 on). The list comes from a sample in which the highest values are over-represented; it also holds similar and randomly drawn sequences.

What follows are sequences tested against T1, Mot3 (UniProt P54785) (assay: PBM E-score (8-mer binding enrichment) (E-score (-0.5 to 0.5)); higher = stronger / more preferred TF binding). Conditions: protein concentration: 200 nM; construct: GST-full length.
T1 sequence: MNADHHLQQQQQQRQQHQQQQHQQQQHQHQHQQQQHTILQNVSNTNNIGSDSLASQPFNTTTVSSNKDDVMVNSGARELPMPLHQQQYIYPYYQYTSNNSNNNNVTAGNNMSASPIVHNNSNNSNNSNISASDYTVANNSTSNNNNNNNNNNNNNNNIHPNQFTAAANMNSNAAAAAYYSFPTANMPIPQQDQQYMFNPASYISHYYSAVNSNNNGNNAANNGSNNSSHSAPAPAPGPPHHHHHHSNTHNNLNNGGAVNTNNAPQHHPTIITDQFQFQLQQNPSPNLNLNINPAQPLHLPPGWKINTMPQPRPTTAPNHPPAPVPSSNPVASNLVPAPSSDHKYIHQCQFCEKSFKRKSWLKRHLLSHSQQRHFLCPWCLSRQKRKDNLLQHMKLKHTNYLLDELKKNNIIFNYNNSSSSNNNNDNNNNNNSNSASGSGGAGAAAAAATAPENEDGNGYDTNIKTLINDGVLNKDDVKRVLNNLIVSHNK
Procedure: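 Universal 'all 10-mer' protein binding microarrays (Agilent AMADID 015681) probed with GST-tagged S. cerevisiae TFs (full-length or DBD) made by in vitro transcription/translation (PURExpress), about 100-200 nM. Bound TF was detected with fluorescent anti-GST. Each ungapped 8-mer (which stands for itself and its reverse complement) is scored by the PBM enrichment score (E-score), a modified Wilcoxon-Mann-Whitney statistic from -0.5 to +0.5, computed with the Universal PBM Analysis Suite. Scale: above 0.35 generally sequence-specific binding.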

Sequence	PBM E-score
AGTTCCTA	0.433
CGCCACTA	-0.196
AGCCATAC	-0.163
GCTGTAAA	0.25
AAGAGCTC	0.00626
AACACACG	0.266
ACCCTTTA	0.167
ATACATAC	0.28
AGCTACAG	-0.0877
CTAGAACC	-0.0352
AAGACAGA	0.149
TATCGGCA	-0.0281
AGGAACTA	0.38
GCGTTCTA	-0.106
ACGGTACT	-0.207
CATATGTA	0.318
AGAGGAAC	0.0727
GATAGGGA	-0.155
GAATTACA	0.366
TACAGCGA	-0.184
AGTGTGCC	0.355
CGACATGC	0.279
GCGTGGAA	-0.104
ACCAGGCT	-0.06
ACGAGAAC	0.0296

Sequence	PBM E-score
CGGCCTGC	-0.212
ACCTAGGT	0.124
AGCGTGAA	-0.0361
GCATTCAC	0.0735
CAGGTAAC	0.39
AACACGGT	0.353
CGATACTC	-0.259
AGTGGGAT	-0.0984
AACGTTAT	0.123
CACTGTCC	-0.196
CGTTTACA	0.349
ACAGGCTA	0.183
AAAGTGTG	0.0664
GGCAGGCA	0.481
TAATTACA	0.372
AGCATGGC	0.0473
AGGCACCG	0.491
GACCTCGA	-0.139
ACGAACAT	0.109
GCTTAACA	0.229
ATAGCGCA	-0.0413
ATGTAATC	0.367
ATATACAC	0.358
CAGGCATA	0.319
ATGCTCTG	-0.203

Sequence	PBM E-score
AGGTAAAC	0.302
CACAACAC	0.302
AGGTACGA	0.346
ATCGTGTC	0.247
AGGAAATA	0.368
GGGCAAAC	0.0101
CGGTTTAC	0.134
CGTTACAC	0.274
ACTATGTA	0.36
GGGAAACC	-0.00353
ATTACATG	0.435
CGAGGAAC	0.285
ATGAACGG	0.0117
AGACATGG	0.139
AATGTTGT	0.223
GGAAGTAC	-0.139
AAGGAACT	0.416
CTACTGGA	-0.174
AACATGTT	0.387
AGGCAATG	0.476
GATTTCGC	0.167
ATACACAC	0.326
GCTAACTA	0.00452
CTACATCA	0.112
GCCTTAAA	0.349

Sequence	PBM E-score
GAAGGAGC	-0.251
CGTGTATA	0.4
ACGTAGGA	0.184
ACGGCAGG	-0.17
AGAACGCT	-0.186
AGACGATC	-0.288
GCGCCTAC	0.358
CGGAATAG	-0.201
CCGAAGAC	-0.306
CGCACTCC	-0.223
CAAGGCAC	0.488
AGCGCTTG	-0.185
AGGCACTC	0.481
CTTAGGTA	0.139
CCGCTCCG	-0.227
GAGAAGTA	-0.0782
ACGTTCCT	0.447
ACACCTGT	0.193
TACCTACA	0.381
GGAAGGTA	0.251
GTTCGCCA	-0.103
GCTAGGCC	-0.374
AATGCCGA	-0.249
ATGTAACG	0.268
CCACATGA	0.0141

Sequence	PBM E-score
GCTGGATA	0.0442
AGGCAGAT	0.0714
CTAATTAC	0.289
GGGCACAA	0.0559
ACACACGG	0.182
GATGTTTA	0.125
GCCGTGAA	-0.128
GGAAGGGA	-0.292
GTAAGGAA	0.366
AAGGCGAA	-0.0356
ACTGAGGC	-0.119
ACAAGTGC	0.201
CAGGAGGG	-0.159
CCACGATC	0.0336
GTTACATA	0.333
ATGAGGCC	-0.174
AGTGCCTA	0.484
ACACGATG	0.199
AAATACAT	0.344
AGGCACTA	0.484
AAGAAGTC	-0.0398
ACCGAGGA	-0.111
AGCGTGCC	0.343
CCACAGGC	0.194
GCGCGTAC	0.117

Sequence	PBM E-score
AACATGAA	0.305
GGAGGCGA	-0.194
GTTGCTTA	0.0798
ATAAGGAA	0.299
ACTCGCCC	-0.179
ACCTGCGA	0.0659
ACAGGCAG	0.239
ACGCGTAA	0.317
CTACTCGA	0.0146
AAGTCCGT	-0.0474
CGGGCACA	0.0796
AACACGAT	0.349
AACAGCTC	-0.162
TTAGGCAA	0.481
CGCTGAAA	0.0848
GTGCATAA	0.084
GACACATC	-0.0862
TTACAGAA	0.106
CGCCTTAA	0.323
ATCCAGCG	-0.127
GGATTACC	-0.0377
TTACCTAA	0.285
ACAGCCGT	-0.24
ATCTCCGA	-0.0589
CGTGTTTA	0.346

Sequence	PBM E-score
AAGGCACA	0.492
ACTGCCTA	0.199
ACCCTTTG	-0.147
CGAGCCAG	-0.0469
CAGCAACC	-0.184
CCTGAACA	0.23
GCAGGAGC	0.0355
GCGTGTAA	0.431
AGTAGGAT	0.0448
ATTACGCA	0.354
CGAATAAC	0.0678
AGCTACAT	0.145
CCTGCCTA	0.244
ACACCTGG	0.104
TAGAGAAA	-0.0644
CGACAGAA	-0.216
ATGCACAT	0.207
TGAGGCCA	0.0399
AAACGTGT	0.344
CAGGTCGC	-0.225
ATTTACTC	0.159
GGGCACGA	0.163
